The source made the active and inactive calls.
Columns and labels:
[1] = binders of probe aFSTL3 on microarray, primary screen, stem cell growth factor project, biochemical, small-molecule microarray, fluorescence 635/667 (AID 1064); details: higher = more signal;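 also: measures binding of the biotinylated anti-FSTL3 antibody to printed compounds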
[2] = binders from COS7 lysate, DM2A8 probe, primary screen, torsin A project, cell lysate, small-molecule microarray, fluorescence 635/667 (AID 1065); details: higher = more signal, COS7 lysate expressing mutant human TOR1A
[3] = binders of probe aFGF2 on microarray, primary screen, stem cell growth factor project, biochemical, small-molecule microarray, fluorescence 635/667 (AID 1067); details: higher = more signal;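 also: measures binding of biotinylated aFGF2 protein to printed compounds on slides; z-score merges feature fluorescence and signal-to-noise across triplicate slides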
[4] = binders of probe aFGF10 on microarray, primary screen, stem cell growth factor project, biochemical, small-molecule microarray, fluorescence 635/667 (AID 1071); details: higher = more signal;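 also: score merges 667 nm spot intensity and signal to noise from triplicate slides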
[5] = molecular target: Neurogenic locus notch homolog protein 2 (Homo sapiens) (UniProt Q04721); experiment: Notch2 binders on small-molecule microarrays, primary screen, biochemical, small-molecule microarray, 635 nm fluorescence, stem cell growth factors (AID 1073); details: Notch2 binding, higher = more signal
[6] = molecular target: Pro-neuregulin-1, membrane-bound isoform (Homo sapiens) (UniProt Q02297); experiment: NRG1 binders on small-molecule microarrays, primary screen, psychiatric disease protein project, biochemical, small-molecule microarray, fluorescence 635/667 (AID 1075); details: NRG1 binding, 635 nm fluorescence, higher = more signal;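 also: score combines 667 nm spot fluorescence with signal to noise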
[7] = test system: Neuregulin-1 EGF-like domain; experiment: binders of neuregulin-1 EGF-like domain, primary screen, biochemical, small-molecule microarray, 635 nm fluorescence (AID 1081); details: small-molecule microarray binding, higher = more signal;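 also: binding of the protein to compounds printed on small-molecule microarray slides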
[8] = FRG1 promoter luciferase signal modulators, primary screen, FRG1 inhibition for FSHD, cell-based, C2C12 myotubes, firefly/Renilla luciferase, luminescence (AID 1084); details: higher = more signal, called active from +8 up or from −8 down
[9] = binders of probe aFST on microarray, primary screen, stem cell growth factor project, biochemical, small-molecule microarray, fluorescence 635/667 (AID 1086); details: higher = more signal;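 also: score merges 667 nm fluorescence with signal-to-noise of each printed compound spot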
[10] = binders of probe aHhip on microarray, primary screen, stem cell growth factor project, biochemical, small-molecule microarray, fluorescence 635/667 (AID 1087); details: higher = more signal;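 also: score merges spot fluorescence at 667nm with spot signal to noise ratio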
[11] = test system: PRMT1 (protein arginine N-methyltransferase 1); experiment: PRMT1 binders on small-molecule microarrays, primary screen, biochemical, small-molecule microarray, 635 nm fluorescence (AID 1088); details: small-molecule microarray binding, higher = more signal;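 also: binding of Prmt1 protein to compounds spotted on small-molecule microarray slides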
[12] = yeast growth modulation, basal conditions, primary screen, YJM789 clinical isolate, OD600, 24 h (AID 1089);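 also: growth of clinical yeast isolate S. cerevisiae YJM 789 seeded 1000 cells per well; test concentration not given here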; details: S. cerevisiae YJM789 growth, higher = more signal, called active from +8 up or from −8 down
[13] = fission yeast growth modulation, primary screen, strain 972, OD600, 24 h, no modulator (AID 1090);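 also: basal condition with compound alone and no growth modifier present; test concentration not given here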; details: S. pombe 972 growth, higher = more signal, called active from +8 up or from −8 down
[14] = S. cerevisiae growth modulation with rapamycin, primary screen, strain BY4716, OD600, 96 h (AID 1091); details: higher = more signal, called active from +8 up or from −8 down; also: test concentration not given here
[15] = molecular target: Torsin-1A-interacting protein 2 (Homo sapiens) (UniProt Q8NFQ8); experiment: LULL1 binders on small-molecule microarray, primary screen, cell lysate, human LULL1 lysate, 635/667 nm fluorescence (AID 1092); details: hLULL1 lysate binding, 635 nm fluorescence, higher = more signal;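 also: probe is lysate of COS7 cells overexpressing human LULL1; score merges per-feature 667 nm fluorescence with signal-to-noise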
[16] = E. coli growth modulation, two-sided OD650, primary screen, E. coli filamentation project, strain DRC41, 24 h (AID 1093); details: OD650, 24 h, higher = more signal, called active from +8 up or from −8 down;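 also: MC1000 strain lacking acrAB efflux and sulA so SOS filamentation is blocked; test concentration not given here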
[17] = small-molecule microarray binders of probe aLefty2, primary screen, biochemical, biotinylated probe, 635/667 nm fluorescence (AID 1094); details: higher = more signal;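 also: score merges spot fluorescence near 667 nm with spot signal-to-noise ratio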
[18] = test system: Noggin (protein binding on small-molecule microarray); experiment: Noggin binders on small-molecule microarray, primary screen, biochemical, 635/667 nm fluorescence (AID 1095); details: 635 nm fluorescence, higher = more signal;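 also: score merges 667 nm feature fluorescence with signal to noise over triplicate slides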
[19] = molecular target: Neurogenic locus notch homolog protein 3 (Homo sapiens) (UniProt Q9UM47); experiment: NOTCH3 binders on small-molecule microarray, primary screen, biochemical, 635/667 nm fluorescence (AID 1096); details: NOTCH3 binding, 635 nm fluorescence, higher = more signal
[20] = small-molecule microarray binders of probe aEGFR, primary screen, biochemical, biotinylated probe, 635/667 nm fluorescence (AID 1097); details: higher = more signal;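 also: probe is a biotinylated anti-EGFR antibody binding compounds printed on slides; score combines fluorescence near 667 nm and signal to noise of each spot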

Torsin-1A-interacting protein 2 (Homo sapiens), sequence (Q8NFQ8 whole entry, looked up): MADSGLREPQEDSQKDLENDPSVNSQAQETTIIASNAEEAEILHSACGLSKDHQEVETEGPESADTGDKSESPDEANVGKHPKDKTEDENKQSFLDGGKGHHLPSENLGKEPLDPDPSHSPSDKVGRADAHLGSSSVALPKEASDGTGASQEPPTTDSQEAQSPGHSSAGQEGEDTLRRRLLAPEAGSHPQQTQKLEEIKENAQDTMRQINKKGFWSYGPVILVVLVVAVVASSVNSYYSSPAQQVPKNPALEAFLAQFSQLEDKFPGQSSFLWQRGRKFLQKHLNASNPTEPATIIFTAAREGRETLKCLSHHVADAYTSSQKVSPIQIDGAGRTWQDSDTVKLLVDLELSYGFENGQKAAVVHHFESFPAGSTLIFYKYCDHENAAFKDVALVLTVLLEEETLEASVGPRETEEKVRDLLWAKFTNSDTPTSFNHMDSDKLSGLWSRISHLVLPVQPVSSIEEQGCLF
Pro-neuregulin-1, membrane-bound isoform (Homo sapiens), sequence (Q02297 whole entry, looked up, the tested form may be a part, canonical isoform): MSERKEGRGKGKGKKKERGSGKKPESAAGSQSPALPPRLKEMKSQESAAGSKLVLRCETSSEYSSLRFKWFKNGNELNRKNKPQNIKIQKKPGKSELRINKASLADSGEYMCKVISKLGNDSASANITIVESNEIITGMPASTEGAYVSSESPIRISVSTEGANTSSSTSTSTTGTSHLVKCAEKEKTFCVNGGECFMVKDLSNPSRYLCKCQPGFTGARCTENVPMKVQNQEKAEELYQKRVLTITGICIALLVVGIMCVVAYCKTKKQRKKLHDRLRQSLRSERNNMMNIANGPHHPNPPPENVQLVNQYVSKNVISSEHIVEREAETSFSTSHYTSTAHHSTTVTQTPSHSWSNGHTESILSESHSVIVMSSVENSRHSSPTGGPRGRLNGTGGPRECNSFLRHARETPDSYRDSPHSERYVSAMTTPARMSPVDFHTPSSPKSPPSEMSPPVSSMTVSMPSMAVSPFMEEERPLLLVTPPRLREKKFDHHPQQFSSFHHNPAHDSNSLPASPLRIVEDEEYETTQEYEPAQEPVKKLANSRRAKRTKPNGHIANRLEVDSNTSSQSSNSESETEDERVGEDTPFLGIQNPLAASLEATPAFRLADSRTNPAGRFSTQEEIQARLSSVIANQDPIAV
Neurogenic locus notch homolog protein 3 (Homo sapiens), sequence (Q9UM47 whole entry, looked up): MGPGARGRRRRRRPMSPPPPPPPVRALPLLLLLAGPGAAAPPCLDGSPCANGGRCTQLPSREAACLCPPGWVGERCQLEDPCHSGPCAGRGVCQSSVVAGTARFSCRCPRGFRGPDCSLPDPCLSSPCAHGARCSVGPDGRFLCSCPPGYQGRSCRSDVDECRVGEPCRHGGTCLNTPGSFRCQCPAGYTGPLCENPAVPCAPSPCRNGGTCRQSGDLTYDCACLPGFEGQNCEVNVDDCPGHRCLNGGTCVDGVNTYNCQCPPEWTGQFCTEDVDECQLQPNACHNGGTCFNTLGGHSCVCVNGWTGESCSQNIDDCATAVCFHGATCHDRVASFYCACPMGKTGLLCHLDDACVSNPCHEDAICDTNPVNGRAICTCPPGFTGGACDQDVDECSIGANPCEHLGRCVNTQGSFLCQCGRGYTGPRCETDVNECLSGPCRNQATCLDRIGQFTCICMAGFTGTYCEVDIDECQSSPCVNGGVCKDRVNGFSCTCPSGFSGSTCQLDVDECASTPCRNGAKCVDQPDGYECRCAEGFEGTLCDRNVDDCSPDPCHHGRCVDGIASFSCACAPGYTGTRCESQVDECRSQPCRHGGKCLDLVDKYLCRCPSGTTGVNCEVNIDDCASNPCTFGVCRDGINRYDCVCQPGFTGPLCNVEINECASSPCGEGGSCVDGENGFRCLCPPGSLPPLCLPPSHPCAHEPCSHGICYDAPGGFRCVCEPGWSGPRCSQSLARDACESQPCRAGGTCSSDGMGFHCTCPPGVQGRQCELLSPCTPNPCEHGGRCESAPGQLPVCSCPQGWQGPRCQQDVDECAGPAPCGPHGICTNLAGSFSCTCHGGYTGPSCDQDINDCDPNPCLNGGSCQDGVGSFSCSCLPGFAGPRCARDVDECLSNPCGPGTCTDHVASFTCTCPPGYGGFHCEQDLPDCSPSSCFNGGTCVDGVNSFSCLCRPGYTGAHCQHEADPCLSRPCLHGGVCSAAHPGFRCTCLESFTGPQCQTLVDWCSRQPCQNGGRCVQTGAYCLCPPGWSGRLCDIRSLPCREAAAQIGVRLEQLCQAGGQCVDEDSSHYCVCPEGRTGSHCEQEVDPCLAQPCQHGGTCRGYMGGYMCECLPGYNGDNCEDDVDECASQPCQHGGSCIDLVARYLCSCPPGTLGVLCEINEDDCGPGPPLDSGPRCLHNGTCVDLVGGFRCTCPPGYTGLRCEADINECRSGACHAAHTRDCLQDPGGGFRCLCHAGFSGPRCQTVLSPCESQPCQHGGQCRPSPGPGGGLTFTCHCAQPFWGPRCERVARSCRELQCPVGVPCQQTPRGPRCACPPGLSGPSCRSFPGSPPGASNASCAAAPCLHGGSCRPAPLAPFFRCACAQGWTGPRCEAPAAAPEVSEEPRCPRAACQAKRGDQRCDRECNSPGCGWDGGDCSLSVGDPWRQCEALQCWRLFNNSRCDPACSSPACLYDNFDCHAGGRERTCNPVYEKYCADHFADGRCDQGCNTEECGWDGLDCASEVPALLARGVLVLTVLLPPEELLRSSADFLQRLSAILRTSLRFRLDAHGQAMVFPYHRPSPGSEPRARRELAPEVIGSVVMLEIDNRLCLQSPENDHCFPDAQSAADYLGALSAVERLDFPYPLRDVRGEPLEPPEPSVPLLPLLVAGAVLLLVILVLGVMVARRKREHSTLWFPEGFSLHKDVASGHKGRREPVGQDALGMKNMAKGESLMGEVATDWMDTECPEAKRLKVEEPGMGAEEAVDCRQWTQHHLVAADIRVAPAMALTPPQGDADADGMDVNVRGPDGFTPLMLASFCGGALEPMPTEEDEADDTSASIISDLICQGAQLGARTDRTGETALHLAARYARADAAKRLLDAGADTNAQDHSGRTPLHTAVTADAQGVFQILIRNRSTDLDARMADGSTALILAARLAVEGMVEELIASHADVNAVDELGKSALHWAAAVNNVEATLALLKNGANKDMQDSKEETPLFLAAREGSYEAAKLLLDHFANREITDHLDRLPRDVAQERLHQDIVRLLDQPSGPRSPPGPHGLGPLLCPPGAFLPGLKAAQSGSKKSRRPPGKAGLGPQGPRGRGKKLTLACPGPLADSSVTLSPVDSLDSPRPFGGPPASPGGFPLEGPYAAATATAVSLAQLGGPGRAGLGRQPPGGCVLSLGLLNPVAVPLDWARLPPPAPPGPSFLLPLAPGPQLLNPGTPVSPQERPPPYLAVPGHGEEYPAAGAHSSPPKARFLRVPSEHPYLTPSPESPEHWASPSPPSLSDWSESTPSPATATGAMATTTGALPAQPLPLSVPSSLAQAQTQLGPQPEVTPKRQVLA

Row | Compound | composite z-score [1] | composite z-score [2] | composite z-score [3] | composite z-score [4] | composite z-score [5] | composite z-score [6] | composite z-score [7] | z-score [8] | composite z-score [9] | composite z-score [10] | composite z-score [11] | z-score [12] | z-score [13] | z-score [14] | composite z-score [15] | z-score [16] | composite z-score [17] | composite z-score [18] | composite z-score [19] | composite z-score [20]
1 | COc1ccc(C(=O)Nc2ccc(CN3C(=O)[C@]4(O[C@H](CC(=O)N5CCC[C@H]5CO)[C@@H]([Si](C)(C)c5ccc(OC)cc5)[C@@H]4C)c4ccccc43)cc2)cc1 | -0.332 | 0.355 | -0.0715 | 0.656 | 0.351 | 1.42 | 1.31 | -1.54 (inactive) | -0.0939 | 0.0749 | 1.54 | -0.676 (inactive) | 0.173 (inactive) | -0.539 (inactive) | 2.57 | -0.481 (inactive) | -0.124 | 1.35 | 1.1 | -0.12
2 | O=C(O)[C@H]1C[C@H]2C(=O)N3CCC[C@H]3C(=O)N2[C@H]1c1ccc(O)cc1 | 1.22 | -0.104 | -0.195 | -0.929 | -2.12 | -0.0857 | 0.804 | -0.305 (inactive) | -0.834 | 0.147 | -0.57 | 0.428 (inactive) | -0.613 (inactive) | 0.333 (inactive) | 0.631 | 0.863 (inactive) | 0.0212 | -0.571 | -1.23 | -0.268
3 | O=C(CS)NCCCCCNC(=O)[C@H]1C[C@H]2C(=O)NCC(=O)N2[C@H]1c1ccc(O)cc1 | 0.205 | 0.354 | -0.159 | -0.583 | -1.4 | -0.83 | -0.0307 | 1.41 (inactive) | -0.753 | -0.204 | -0.313 | -2.76 (inactive) | 1.02 (inactive) | -1.11 (inactive) | -1.29 | 0.77 (inactive) | -0.179 | -0.177 | -0.905 | -0.132
4 | O=C1O[C@@H](c2ccccc2)[C@@H](c2ccccc2)N2[C@@H](c3ccc(OCCO)cc3)[C@]3(C(=O)Nc4ccc(C#CCCO)cc43)[C@@H](C(=O)NC[C@H](O)c3ccccc3)[C@H]12 | 0.193 | 0.458 | -0.0281 | 0.902 | 0.578 | 1.01 | 1.17 | -0.772 (inactive) | 0.456 | 0.0052 | 1.54 | 2.55 (inactive) | 1.19 (inactive) | 4.63 (inactive) | 2.71 | 0.695 (inactive) | 0.409 | 1.25 | 0.667 | 0.258
5 | C=CCNC(=O)[C@H]1[C@@H]2C(=O)O[C@@H](c3ccccc3)[C@@H](c3ccccc3)N2[C@@H](c2ccc(O)cc2)[C@]12C(=O)Nc1ccc(C#CCCO)cc12 | -0.107 | -1.51 | -0.122 | -0.0819 | -0.697 | 1.01 | 0.732 | -3.71 (inactive) | 0.33 | -0.0994 | 0.586 | 1.35 (inactive) | 1.84 (inactive) | 1.13 (inactive) | 1.97 | 0.515 (inactive) | -0.0915 | -0.325 | -0.356 | -0.201
6 | COC(=O)C(CC#Cc1ccc2c(c1)[C@]1(C(=O)N2)[C@H](c2ccccc2OCCO)N2[C@H](c3ccccc3)[C@H](c3ccccc3)OC(=O)[C@H]2[C@@H]1C(N)=O)C(=O)OC | 1.88 | 0.726 | 0.255 | 0.774 | 0.806 | 1.69 | 1.32 | -1.84 (inactive) | 1.84 | 0.087 | 1.27 | 1.31 (inactive) | -0.117 (inactive) | 3.7 (inactive) | 2.93 | 1.13 (inactive) | 1.11 | 0.0814 | 0.895 | 0.656
7 | CC(C)[Si](C#CCCCC#N)(Oc1ccccc1Br)C(C)C | -0.517 | 0.14 | -0.182 | 0.151 | 0.266 | 0.151 | 0.204 | 0.382 (inactive) | 0.155 | 0.316 | 0.987 | 1.13 (inactive) | -1.09 (inactive) | -1.96 (inactive) | 0.86 | -0.146 (inactive) | -0.203 | 0.506 | 0.653 | -0.0389
8 | C=CC[C@]1(C(=O)NCc2ccccc2)N=C(c2ccc(OCCCO)cc2)O[C@H]1c1ccccc1CN=[N+]=[N-] | 0.0143 | 0.234 | 0.053 | 0.505 | 1.54 | 1.05 | 1.11 | -2.43 (inactive) | 1.02 | 0.0854 | 1.35 | -0.755 (inactive) | -0.175 (inactive) | 1.54 (inactive) | 2.87 | -0.765 (inactive) | 0.0634 | 0.853 | 1.06 | 0.107
9 | COCC(=C=CC[C@@H](O)c1ccc(OCCO)cc1)C[C@@H](O)c1ccccn1 | -0.212 | -0.116 | -0.0633 | 0.923 | 0.687 | 1 | 1.24 | 1.33 (inactive) | 0.423 | -0.236 | 0.37 | -0.64 (inactive) | -1.13 (inactive) | -0.0669 (inactive) | 0.608 | -0.136 (inactive) | -0.0931 | 0.274 | -0.0817 | 0.361
10 | COCCOC(=O)N1C(=O)[C@@]2(c3cc(C#CC4(O)CCCCCC4)ccc31)[C@H](c1ccccc1OCCO)N1[C@H](c3ccccc3)[C@H](c3ccccc3)OC(=O)[C@H]1[C@@H]2C(=O)N1CCc2cc(OC)c(OC)cc2C1 | -0.207 | 0.788 | -0.0685 | 0.542 | 1.03 | 1.6 | 1.19 | -0.658 (inactive) | 0.223 | 0.177 | 1.55 | 2.46 (inactive) | 2.71 (inactive) | 5.86 (inactive) | 2.96 | 0.339 (inactive) | -0.0903 | 1.24 | 1.05 | 0.0092
